These results are taken from PubChem BioAssay (Tox21).

Values joined by “and” are separate entries in the source; they are usually repeats but may differ in a detail not shown here. Equal entries are not always repeated. The source holds several records for some structures; these can differ, active in one and inactive in another. Active and inactive are the calls of the source. Unless noted, calls follow the shape of the dose curve; as a rule, active = well fitted curve in the direction sought with a large enough effect in the repeat runs; inconclusive = weak or mixed curves; inactive = no such curve, though single readings can be large; an effect the other way counts as inactive or inconclusive.

Test [1] can be described thus: qHTS assay to identify small molecule antagonists of the glucocorticoid receptor (GR) signaling pathway - cell viability counter screen (AID 720693). Also: nearly all actives have a fitted effect of over 55% in size.
The nature of test [2]: qHTS assay for identifying genotoxic compounds that show differential cytotoxicity against isogenic chicken DT40 cell lines with known DNA damage response pathways - wild type cell line (AID 743012). Also: nearly all actives have a fitted effect of over 60% in size. Also: potency is read from the fitted curve at half-maximal effect. In outline: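 Viability by ATP luminescence (CellTiter-Glo, 30 min RT) after 40 h compound treatment at 37 C/5% CO2, using 300 parental DNA repair-proficient DT40 cells per well.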

Test [3] can be described thus: qHTS assay for identifying genotoxic compounds that show differential cytotoxicity against isogenic chicken DT40 cell lines with known DNA damage response pathways - Rev3 mutant cell line (AID 743014). Also: nearly all actives have a fitted effect of over 55% in size. Also: potency is read from the fitted curve at half-maximal effect.
The nature of test [4]: qHTS assay for identifying genotoxic compounds that show differential cytotoxicity against isogenic chicken DT40 cell lines with known DNA damage response pathways - Rad54/Ku70 mutant cell line (AID 743015). Also: nearly all actives have a fitted effect of over 60% in size. Also: potency is read from the fitted curve at half-maximal effect.
Test [5] can be described thus: qHTS assay to identify small molecule antagonists of the androgen receptor (AR) signaling pathway - cell viability counter screen (AID 743033; also: nearly all actives have a fitted effect of over 45% in size).
Test [6] in a line: qHTS assay to identify small molecule antagonists of the androgen receptor (AR) signaling pathway using the MDA cell line - cell viability counter screen (AID 743041; also: nearly all actives have a fitted effect of over 45% in size). In outline: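 Cytotoxicity counter screen: MDA-kb2 AR-luc cells, compound + R1881, 16 h, 37C, 0% CO2; CellTiter-Fluor added at 15.5 h, fluorescence read after 30 min.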
A short description of test [7]: qHTS assay to identify small molecule antagonists of the thyroid receptor (TR) signaling pathway - cell viability counter screen (AID 743064). Also: nearly all actives have a fitted effect of over 50% in size. Also: potency is read from the fitted curve at half-maximal effect. In outline: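 In-well cytotoxicity read by CellTiter-Fluor (30 min, 37 C) following 23.5 h exposure of GH3 cells bearing a TRE-luciferase sensor. Compounds were added alongside 1 nM (final) T3 to drive TR transactivation.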

Test [8] is described as follows: qHTS assay to identify small molecule antagonists of the thyroid receptor (TR) signaling pathway (AID 743065). Also: nearly all actives have a fitted effect of over 55% in size. Also: potency is read from the fitted curve at half-maximal effect. In outline: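 GH3.TRE-Luc rat pituitary cells (two TREs driving luciferase) were dosed with compound, then stimulated with 1 nM T3 (final) for 23.5 h at 37 C. ONE-Glo luminescence was the read-out, with CellTiter-Fluor fluorescence as the cytotoxicity counter-screen.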

In test [9] the test system is thyroid hormone receptor (rat, GH3 cells). The test can be described thus: qHTS assay to identify small molecule agonists of the thyroid receptor (TR) signaling pathway (AID 743066; calls by dose curve; also: potency is read from the fitted curve at half-maximal effect).
For test [10], the target named is Estrogen receptor (Homo sapiens) (UniProt P03372). Description: qHTS assay to identify small molecule antagonists of the estrogen receptor alpha (ER-alpha) signaling pathway (AID 743069; active = well fitted curve in the direction sought with a large enough effect in the signal ratio in the repeat runs, not every such curve was filed as active; inconclusive = weak or mixed curves, or effect the other way; inactive = no such curve, though single readings can be large or run the other way; the % refers to the signal ratio; also: potency is read from the fitted curve at half-maximal effect). In outline: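 Beta-lactamase FRET fluorescence is read after 2 hr at room temperature with LiveBLAzer B/G substrate. Before that, ER-alpha-bla HEK293 cells sit 4 hr after plating, then receive compound plus 17beta-estradiol and incubate 18 hr at 37C.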

Test [11] is described as follows: qHTS assay to identify small molecule antagonists of the estrogen receptor alpha (ER-alpha) signaling pathway - cell viability counter screen (AID 743074; calls by dose curve;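 also: HEK293 cells carrying ER-alpha-UAS-bla reporter stimulated with 17beta-estradiol; nearly all actives have a fitted effect of over 45% in size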).
Test [12] has as its target Estrogen receptor (Homo sapiens) (UniProt P03372). Description: qHTS assay to identify small molecule agonists of the estrogen receptor alpha (ER-alpha) signaling pathway (AID 743075; calls by dose curve;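 also: HEK293 GripTite cells with ER-alpha and UAS-driven beta-lactamase reporter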).
For test [13] the target is unchanged. The test can be described thus: qHTS assay to identify small molecule agonists of the estrogen receptor alpha (ER-alpha) signaling pathway using the BG1 cell line (AID 743079). Also: nearly all actives have a fitted effect of over 20% in size. Also: potency is read from the fitted curve at half-maximal effect.
A short description of test [14]: qHTS assay to identify small molecule antagonists of the estrogen receptor alpha (ER-alpha) signaling pathway using the BG1 cell line (AID 743080; calls by dose curve;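 also: BG1 cells stimulated with 17beta-estradiol alongside compound; nearly all actives have a fitted effect of over 25% in size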; also: potency is read from the fitted curve at half-maximal effect). In outline: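 After 5 days in phenol-red-free 10% charcoal-stripped FBS medium, BG1-Luc-4E2 cells were seeded, left 24 h at 37 C, co-treated with compounds and 17beta-estradiol for 21.5 h, then assayed for viability and luciferase.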

Test [15] in a line: qHTS assay to identify small molecule antagonists of the estrogen receptor alpha (ER-alpha) signaling pathway using the BG1 cell line - cell viability counter screen (AID 743081).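 Also: compound given together with 17beta-estradiol as the ER stimulus; series mostly up to about 70 µM; nearly all actives have a fitted effect of over 45% in size.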
Another test has as its target Aromatase (Homo sapiens) (UniProt P11511). The test can be described thus: qHTS assay to identify aromatase inhibitors (AID 743083). Also: nearly all actives have a fitted effect of over 55% in size. Also: potency is read from the fitted curve at half-maximal effect.
Test [16] deals with Androgen receptor (Homo sapiens) (UniProt P10275). The test can be described thus: qHTS assay to identify small molecule agonists of the androgen receptor (AR) signaling pathway (AID 743036; active = well fitted activation curve with a large enough effect in the signal ratio in the repeat runs, with a control signal flat, not every such curve was filed as active; inconclusive = weak or mixed curves, or effect the other way; inactive = no such curve, though single readings can be large or run the other way; the % refers to the signal ratio). In outline:
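Activation was read as beta-lactamase FRET signal from LiveBLAzer B/G substrate, added for 2 h at room temperature. Before that, GeneBLAzer AR-UAS-bla GripTite (HEK293) cells had 16 h compound exposure at 37C.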

Test [17] has the same target. The test can be described thus: qHTS assay to identify small molecule agonists of the androgen receptor (AR) signaling pathway using the MDA cell line (AID 743040; also: nearly all actives have a fitted effect of over 20% in size). In outline: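 Luciferase read-out, ONE-Glo, 30 min RT. Cells: MDA-kb2 AR-luc, MMTV promoter with AR and GR response elements. Compound exposure 16 h, 37C, 0% CO2, after 5 h pre-incubation. qHTS agonist mode.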

Test [18] has the same target. The test can be described thus: qHTS assay to identify small molecule antagonists of the androgen receptor (AR) signaling pathway (AID 743035; active = well fitted inhibition curve with a large enough effect in the signal ratio in the repeat runs, not every such curve was filed as active; inconclusive = weak or mixed curves, or effect the other way; inactive = no such curve, though single readings can be large or run the other way; the % refers to the signal ratio). In outline:
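Antagonist mode: AR-bla HEK293 cells co-treated with test compounds and agonist R1881 for 16 h at 37C, 5% CO2. Beta-lactamase activity read as FRET fluorescence after 2 h room-temperature substrate loading.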

Test [19] shares this target. The test can be described thus: qHTS assay to identify small molecule antagonists of the androgen receptor (AR) signaling pathway using the MDA cell line (AID 743042; also: nearly all actives have a fitted effect of over 55% in size). In outline: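 MDA-kb2 breast carcinoma cells carrying MMTV-luciferase (AR/GR responsive) were co-treated with compounds and the agonist R1881 for 16 h at 37C. Inhibition read as ONE-Glo luminescence; CellTiter-Fluor fluorescence measured in parallel for cytotoxicity.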

Chain of Estrogen receptor (Homo sapiens) (P03372 whole entry, looked up): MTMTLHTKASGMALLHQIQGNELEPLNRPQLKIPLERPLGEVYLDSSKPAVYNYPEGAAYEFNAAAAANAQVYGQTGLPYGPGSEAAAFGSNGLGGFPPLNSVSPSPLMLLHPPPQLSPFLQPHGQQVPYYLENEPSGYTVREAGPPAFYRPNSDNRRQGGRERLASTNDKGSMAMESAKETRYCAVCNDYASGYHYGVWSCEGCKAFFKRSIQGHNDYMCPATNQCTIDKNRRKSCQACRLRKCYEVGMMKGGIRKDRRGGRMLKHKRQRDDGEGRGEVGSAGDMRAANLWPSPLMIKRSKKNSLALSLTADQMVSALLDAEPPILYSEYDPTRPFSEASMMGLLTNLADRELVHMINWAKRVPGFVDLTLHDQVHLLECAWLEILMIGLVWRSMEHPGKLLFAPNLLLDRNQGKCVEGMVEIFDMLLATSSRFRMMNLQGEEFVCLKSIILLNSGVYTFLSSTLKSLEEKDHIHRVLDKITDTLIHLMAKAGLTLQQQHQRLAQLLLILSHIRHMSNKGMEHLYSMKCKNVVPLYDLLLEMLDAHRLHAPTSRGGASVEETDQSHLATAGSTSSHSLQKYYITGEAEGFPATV
Chain of Aromatase (Homo sapiens) (P11511 whole entry, looked up): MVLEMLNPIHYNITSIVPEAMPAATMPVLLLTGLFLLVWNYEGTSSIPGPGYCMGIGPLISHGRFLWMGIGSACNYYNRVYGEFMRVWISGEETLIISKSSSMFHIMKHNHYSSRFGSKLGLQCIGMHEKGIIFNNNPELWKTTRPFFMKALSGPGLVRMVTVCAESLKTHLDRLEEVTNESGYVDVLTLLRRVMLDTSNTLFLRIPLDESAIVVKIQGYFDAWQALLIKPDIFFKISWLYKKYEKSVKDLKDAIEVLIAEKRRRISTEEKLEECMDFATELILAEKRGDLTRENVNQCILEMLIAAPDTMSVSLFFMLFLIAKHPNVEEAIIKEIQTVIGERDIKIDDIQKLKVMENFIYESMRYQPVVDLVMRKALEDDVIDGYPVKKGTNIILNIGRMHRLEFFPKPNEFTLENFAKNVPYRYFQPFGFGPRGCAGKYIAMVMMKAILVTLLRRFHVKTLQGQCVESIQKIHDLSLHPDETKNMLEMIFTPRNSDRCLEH
Chain of Androgen receptor (Homo sapiens) (P10275 whole entry, looked up): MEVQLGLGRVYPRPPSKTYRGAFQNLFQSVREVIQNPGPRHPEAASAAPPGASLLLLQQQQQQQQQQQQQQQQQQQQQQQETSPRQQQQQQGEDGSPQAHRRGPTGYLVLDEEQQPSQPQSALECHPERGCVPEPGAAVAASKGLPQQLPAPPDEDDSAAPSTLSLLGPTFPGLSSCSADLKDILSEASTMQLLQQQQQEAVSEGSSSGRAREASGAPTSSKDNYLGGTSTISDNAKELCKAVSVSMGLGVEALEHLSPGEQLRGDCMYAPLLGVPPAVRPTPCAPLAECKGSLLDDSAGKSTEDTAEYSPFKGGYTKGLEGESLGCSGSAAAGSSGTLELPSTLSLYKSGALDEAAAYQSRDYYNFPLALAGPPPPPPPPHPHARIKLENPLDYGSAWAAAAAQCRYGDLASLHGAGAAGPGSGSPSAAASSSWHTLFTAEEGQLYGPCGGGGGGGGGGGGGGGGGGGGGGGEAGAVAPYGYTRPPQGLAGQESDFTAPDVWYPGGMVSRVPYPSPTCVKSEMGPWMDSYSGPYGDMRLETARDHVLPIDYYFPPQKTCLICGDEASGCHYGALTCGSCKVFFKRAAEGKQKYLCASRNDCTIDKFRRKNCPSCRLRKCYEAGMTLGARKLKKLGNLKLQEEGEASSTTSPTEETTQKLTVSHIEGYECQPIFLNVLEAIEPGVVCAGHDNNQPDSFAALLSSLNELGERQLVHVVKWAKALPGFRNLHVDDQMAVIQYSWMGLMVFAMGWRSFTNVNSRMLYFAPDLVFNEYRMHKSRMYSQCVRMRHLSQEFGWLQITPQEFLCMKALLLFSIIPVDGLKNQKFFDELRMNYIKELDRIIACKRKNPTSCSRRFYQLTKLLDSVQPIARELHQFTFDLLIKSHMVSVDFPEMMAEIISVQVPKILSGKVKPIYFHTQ

Turning to `CCOc1ccc(C(C)(C)COCc2cccc(Oc3ccccc3)c2)cc1`, the Potency entry in test [1], in test [2], in test [3], in [4], in test [5] and in [6] was “inactive” in each case. The Potency entry in test [7], in [8], in test [9], in test [10], in [11] and in test [12] was “inactive” each time. In addition, the Potency result (in test [13]; in test [14]; in test [15]; in the test with Aromatase (Homo sapiens)) was “inactive” each time.

As for `O=Cc1ccc(Cl)cc1Cl`, the Potency entry in test [1], in test [2], in [3], in test [4], in test [5] and in test [6] was “inactive” throughout. The Potency entry (in test [7]; in [8]; in test [9]; in [11]; in test [15]; with Aromatase (Homo sapiens)) was “inactive” throughout.

Turning to `N#Cc1ccc(Cl)cc1`, the Potency entry in test [1], in test [2], in [3], in test [4], in test [5] and in test [6] was “inactive” throughout. Also, the Potency entry in test [7], in [10], in [12], in test [13], in [14] and in [15] was “inactive” throughout. Besides, the Potency result with Aromatase (Homo sapiens) is “inactive”.

On to `CCCCCCCCOC(=O)c1ccc(C(=O)OCCCCCCCC)c(C(=O)OCCCCCCCC)c1`, for which the Potency entry in test [1], in [2], in [3], in test [4], in test [5] and in test [7] was “inactive” each time. Besides, the Potency result (in test [8]; in [9]; in test [11]; in test [15]; with Aromatase (Homo sapiens)) was “inactive” throughout.

Take `C=CC(=O)OC(C)(C)C`: the Potency entry in [1], in [2], in [3], in test [4], in test [5] and in test [6] was “inactive” each time. Besides, the Potency result (in [7]; in test [11]; in test [15]; with Aromatase (Homo sapiens)) was “inactive” in each case.

For the compound `O=S1OC[C@@H]2[C@H](CO1)[C@]1(Cl)C(Cl)=C(Cl)[C@@]2(Cl)C1(Cl)Cl` (stereo not given in full), the Potency result in test [1], in [17], in test [6], in test [9], in test [11] and in [12] was “inactive” in each case. The Potency entry in test [15] was “inactive”. Also, the Potency is 24.3 µM (active) in [2], 27.3 µM (active) in test [3], 30.6 µM (active) in [4] and 61.1 µM (active) in the test with Aromatase (Homo sapiens). Also, the call in test [16] was inactive.

In the case of `ClCCCCBr`, the Potency entry in [1], in [2], in [3], in test [4], in [5] and in test [6] was “inactive” each time. The Potency entry (in [7]; in [11]; in test [15]; with Aromatase (Homo sapiens)) was “inactive” each time.

As to `CS/C(C)=N/OC(=O)N(C)SN(C)C(=O)O/N=C(\C)SC`, the Potency result in test [1], in test [18], in test [17], in test [6], in test [19] and in test [9] was “inactive” throughout. For the same compound, the Potency entry in test [10], in test [11], in test [12], in test [13], in test [14] and in [15] was “inactive” throughout. Further, the Potency result with Aromatase (Homo sapiens) is “inactive”. The Potency in test [2] is 6.86 µM (active); in [3] it was 17.2 µM (active); in test [4], 15.4 µM (active); in test [7] it was 27.3 µM (active); in [8] it was 27.3 µM (active). In addition, the outcome in [16] was inactive.

`[CH3][Sn]([CH3])([Cl])[Cl]`: the Potency entry (in test [1]; in test [5]; in [9]; in [11]; in [15]; with Aromatase (Homo sapiens)) was “inactive” each time. The Potency in test [2] is 54.5 µM (active); in test [3], 62.1 µM (active) and 27.3 µM (active); in test [4] it was 48.6 µM (active); in test [7] it was 55.4 µM (active) and inactive; in test [8], 55.4 µM (active) and 68.6 µM (active).

`CC(O)(CS(=O)(=O)c1ccc(F)cc1)C(=O)Nc1ccc(C#N)c(C(F)(F)F)c1` (stereo not given): the Potency result in [1], in test [5], in test [7], in [9], in test [11] and in test [12] was “inactive” in each case. The Potency result (in [13]; in test [15]; with Aromatase (Homo sapiens)) was “inactive” throughout. The Potency in [2] is 26.6 µM (active); in test [3] it was 10.6 µM (active) and 28.3 µM (active); in test [4], 23.7 µM (active) and 28.3 µM (active); in test [14], 29.8 µM (active).

As for `CCn1cc[n+](C)c1`, the Potency entry in test [1], in test [2], in [3], in test [4], in test [5] and in test [6] was “inactive” throughout. The Potency entry in [7], in test [11] and in [15] was “inactive” throughout. The Potency entry in test [9] was “inactive and 49.2 µM (active)”.

On to `CCOP(=O)(OCC)O/C(=C/Cl)c1ccc(Cl)cc1Cl`, for which the Potency result in [1], in test [5], in [9], in test [11], in test [12] and in test [13] was “inactive” throughout. Besides, in [15], the Potency entry was “inactive”. The Potency was 11.9 µM (active) and 15.4 µM (active) in [2]; 23.7 µM (active) and 27.3 µM (active) in test [3]; 23.7 µM (active) and 27.3 µM (active) in test [4]; 29.8 µM (active) and 61.1 µM (active) in test [8]; 21.9 µM [inconclusive] (active) in [10]; 54.5 µM (active) in test [14]. For the same compound, in the test with Aromatase (Homo sapiens), the Potency was 27.3 µM (active).

For the compound `CCOP(O)OCC`, the Potency entry in test [1], in test [2], in [3], in test [4], in [5] and in test [7] was “inactive” throughout. In addition, the Potency entry (in [8]; in [9]; in test [15]; with Aromatase (Homo sapiens)) was “inactive” in each case.

Turning to `CCOP(=S)(OCC)SCSCC`, the Potency result in test [1], in [5], in test [7], in [8], in [9] and in test [10] was “inactive” in each case. Moreover, the Potency entry (in test [11]; in [12]; in test [14]; in test [15]; with Aromatase (Homo sapiens)) was “inactive” in each case. For the same compound, the Potency in test [2] is 54.5 µM (active); in [3] it was 27.3 µM (active); in test [4], 48.6 µM (active); in test [13], 30.6 µM (active).

On to `CCCN(CCCl)c1c([N+](=O)[O-])cc(C(F)(F)F)cc1[N+](=O)[O-]`, for which the Potency entry in test [1], in [2], in test [3], in [4], in test [5] and in test [7] was “inactive” each time. For the same compound, the Potency entry in test [8], in [9], in test [10], in test [11], in [12] and in test [13] was “inactive” in each case. For the same compound, the Potency result (in test [14]; in [15]; in the test with Aromatase (Homo sapiens)) was “inactive” throughout.

Take `COc1nn(C(=O)NS(=O)(=O)c2ccccc2OC(F)(F)F)c(=O)n1C`: the Potency entry in test [1], in [2], in test [3], in test [4], in test [5] and in test [6] was “inactive” each time. For the same compound, the Potency result (in [7]; in test [8]; in test [9]; in test [11]; in test [15]; with Aromatase (Homo sapiens)) was “inactive” in each case.

As for `O=S(=O)(Cl)c1ccccc1`, the Potency entry in test [1], in test [2], in [3], in test [4], in test [5] and in test [6] was “inactive” in each case. Also, the Potency entry (in [7]; in test [8]; in test [9]; in test [11]; in [15]; in the test with Aromatase (Homo sapiens)) was “inactive” throughout.

Regarding `O=C(O)CC(Cl)C(=O)O` (stereo not given), the Potency entry in [1], in test [2], in [3], in test [4], in test [5] and in test [6] was “inactive” each time. Also, the Potency result (in test [7]; in [11]; in [15]; in the test with Aromatase (Homo sapiens)) was “inactive” throughout.
